# High-throughput results as filed in PubChem BioAssay.
# In the library only some 1.9% were active in any assay of this set; here they are far more common.
# Neddyl block: inhibitors of human cullin neddylation | P61081+Q13564 | TR-FRET cullin neddylation, biochemical | inhibition, % at 25 µM | 360,000 compounds, 0.58% hits; in the data active = inhibition above about 36%
# Target sequence (P61081 whole entry, looked up): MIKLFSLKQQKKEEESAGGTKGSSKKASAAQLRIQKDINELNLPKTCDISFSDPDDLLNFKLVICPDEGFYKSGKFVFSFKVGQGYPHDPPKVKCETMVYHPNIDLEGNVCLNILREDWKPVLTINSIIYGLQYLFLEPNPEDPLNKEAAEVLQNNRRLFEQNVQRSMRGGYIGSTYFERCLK
# Target sequence (Q13564 whole entry, looked up): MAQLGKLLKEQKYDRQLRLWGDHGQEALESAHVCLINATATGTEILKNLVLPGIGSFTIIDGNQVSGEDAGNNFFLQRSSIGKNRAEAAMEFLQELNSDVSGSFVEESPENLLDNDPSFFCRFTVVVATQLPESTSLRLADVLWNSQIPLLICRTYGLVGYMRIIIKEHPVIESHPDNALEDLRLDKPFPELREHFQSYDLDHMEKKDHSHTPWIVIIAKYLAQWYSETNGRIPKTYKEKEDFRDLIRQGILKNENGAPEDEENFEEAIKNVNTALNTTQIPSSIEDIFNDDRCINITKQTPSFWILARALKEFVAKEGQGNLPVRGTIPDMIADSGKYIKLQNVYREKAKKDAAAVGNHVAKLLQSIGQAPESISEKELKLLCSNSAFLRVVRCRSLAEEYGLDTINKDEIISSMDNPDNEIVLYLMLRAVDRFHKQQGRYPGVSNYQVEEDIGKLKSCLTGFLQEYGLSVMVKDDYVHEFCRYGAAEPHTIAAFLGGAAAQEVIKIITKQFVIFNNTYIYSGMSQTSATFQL
# Bfl-1 A1 inh: inhibitors of the anti-apoptotic protein A1, read as caspase activation; MEF A1-2A-BIM cells, Caspase-Glo 3/7 luminescence, 3 h; percent of clofoctol response, vehicle zero; caspase activation, % (concentration not given with the values); 330,000 compounds, 0.066% hits;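 active = over half of replicate activation scores above 10%, or exactly half above 10 with the replicate mean above 10; inconclusive = replicate mean below 10 yet half the replicates above 10; inactive = over half of replicates below 10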
# GSIS activator: GLuc luminescence reporter in INS-1E cells, primary screen for activators of glucose-dependent secretion of insulin; AID 743287; activation, % at 16.6 µM; 370,000 compounds, 0.61% hits; INS-1E GLuc reporter insulin secretion, 2-3 h;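 active = lowest replicate activation of at least 40%, so every replicate reaches that level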;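 also: 0% = median of neutral control wells and 100% = median of IBMX positive control wells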
# dFosB activator: enhances mouse delta FosB homodimer DNA binding; purified delta FosB, TAMRA-CDK5 oligo fluorescence polarization; percent of positive-control signal above neutral wells; activation, % at 25 µM; 340,000 compounds, 0.99% hits; P13346;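 active = mean activation above about 17%, with every replicate also reaching it, limit read from the data, passing the limit was not always enough; inconclusive = only one of the two conditions met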
# Vif imaging: blocks HIV Vif function | HEK293T cells, Vif self-association by quenched fluorescence, imaging, 24 h | inhibition, % at 7.49 µM | 340,000 compounds, 0.35% hits; in the data active = inhibition above about 50%, passing the limit was not always enough; inconclusive = no clear call, values can overlap the other calls; inactive = below about 31%
# Neddyl conf: cullin neddylation inhibition, confirmation; calls only at 25 µM; shares compounds with Neddyl block; 1,800 compounds, 13% hits; TR-FRET cullin neddylation biochemical assay; in the data active = inhibition above about 40%;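 also: neddylation substrate is the cullin 1 ring ligase complex with SKP2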
# Starred values were filed as active, the others as inactive; i = inactive; ? = inconclusive; · = not tested or not shown; + = active, no number.
SMILES,Neddyl block,Bfl-1 A1 inh,GSIS activator,dFosB activator,Vif imaging,Neddyl conf
CCn1c(=S)sc2c(=O)n(CC(=O)Nc3ccc(Cl)cc3)c(C)nc21,-3,0,-9,?,1,·
COc1ccc(C2C3=C(Nc4ncnn42)c2ccccc2CCC3)cc1 (stereo not drawn),44*,0,·,-11,11,i
CCS(=O)(=O)Nc1ccc(C2=NN(C(=O)c3ccco3)C(c3cccs3)C2)cc1 (stereo not drawn),42*,0,-19,-14,11,i
COc1cc(/C=N/NC(=O)c2nnn(-c3nonc3N)c2C(C)C)ccc1OCc1ccccc1,43*,-1,3,1,-1,i
CC(C)(C)NC(=O)CN(C(=O)c1snc(C(=O)NC2CCCCC2)c1N)c1ccccc1F,39*,1,-51,2,0,i
O=S(=O)([N-]c1nc2ccccc2nc1-n1cc[n+](Cc2ccccc2)c1)c1ccccc1,37*,1,-13,-9,-7,+
C(=C\c1nnc(-c2cccs2)o1)/c1ccccc1,48*,-5,7,-24,0,i
CNc1cncc(C(=O)O)c1,40*,1,-3,7,1,·
Cc1ccc(C2(c3ccc(C)cc3)CC2C(=O)Nc2ccc([N+](=O)[O-])cc2O)cc1 (stereo not drawn),0,27*,·,-9,-21,·
CCCCC(=O)Nc1ccc(N2CCN(S(C)(=O)=O)CC2)cc1,-1,1,·,0,2,·
Cc1ccc(S(=O)(=O)Nc2ccc(-c3cn4ccc(C)cc4n3)cc2)cc1,41*,0,3,?,-22,i
COc1ccccc1N1CCN(C(=O)CCCCCn2c(=S)[nH]c3cc4c(cc3c2=O)OCO4)CC1,-26,·,·,·,64*,·
Fc1ccc2[nH]c3c(NCc4ccccc4)ncnc3c2c1,52*,3,-38,6,-8,·
CCn1c(/C=C/c2ccc(F)cc2)nc2ccccc2c1=O,-5,1,-2,-4,60*,·
Cc1ccc(S(=O)(=O)NCC[C@@H]2CC[C@H](NC(=O)CCN3CCCCC3)[C@@H](CO)O2)cc1,·,·,0,·,·,·
O=S(=O)(N[C@H]1CC[C@H](CCn2cc(-c3cccnc3)nn2)O[C@H]1CO)c1ccc(F)cc1,·,·,-6,·,·,·
CCC(C)Sc1nc2c(c(=O)[nH]c(=O)n2C)n1Cc1ccc(Cl)cc1 (stereo not drawn),5,-1,·,-10,15,·
CCCOc1ccc(C(=O)NC(=S)N2CCN(c3cc4c(cc3F)c(=O)c(C(=O)O)cn4CC)CC2)cc1,40*,0,12,-2,0,i
CNC[C@@H]1OCCCC[C@H](C)Oc2ccc(NC(=O)Nc3c(C)noc3C)cc2C(=O)N([C@H](C)CO)C[C@H]1C,·,·,-1,·,·,·
CC=Cc1ccc2n(c1=O)C[C@@H]1[C@@H](CO)[C@H](C(=O)OC)N(CCc3ccccc3)[C@H]21 (mixture of isomers),·,·,0,·,·,·
CO[C@@H]1CN(C)C(=O)c2cc(NC(=O)Nc3ccccc3F)ccc2OC[C@@H](C)N(Cc2ccccc2C(=O)O)C[C@@H]1C,·,·,11,·,·,·
CO[C@H]1CN(C)C(=O)c2ccc(NC(=O)C3CCOCC3)cc2OC[C@@H](C)NC[C@@H]1C,·,·,28,·,·,·
CCC(=O)OCCNc1cc(Sc2nc3ccccc3[nH]2)c2nonc2c1[N+](=O)[O-],8,2,88*,-4,-1,·
Fc1c(F)c(-n2nnc3ccccc32)c(F)c(F)c1Cl,6,1,13,2,60*,·
CCCCOc1ccc(/C=C/C(=O)OCC(=O)NC2CCS(=O)(=O)C2)cc1OCC (stereo not drawn),35,0,45*,-18,-9,·
SMILES,Neddyl block,Bfl-1 A1 inh,GSIS activator,dFosB activator,Vif imaging,Neddyl conf
Nc1nnn(CC(=O)N/N=C/c2ccc(Cl)cc2Cl)n1,-16,1,3,2,6,·
Nc1ccc(C(=O)c2ccccc2C(=O)O)cc1Cl,-5,1,7,-1,55*,·
COc1cc2ccc(C(C)=NNC(N)=S)cc2cc1OC,-18,·,67*,·,8,·
CN(C)C(=O)[C@@H]1[C@@H](CO)[C@@H]2Cn3c(ccc(-c4ccccc4)c3=O)[C@H]1N2C(=O)C1CC1,·,·,19,·,·,·
CCCCC[n+]1ccn(-c2nc3ccccc3nc2[N-]S(=O)(=O)c2ccc(C)cc2)c1,43*,0,·,-4,0,i
Cc1cc(CN(C)Cc2ccc(OCC(O)CN(C)Cc3ccccc3)cc2)on1 (stereo not drawn),6,0,6,-7,-4,·
C[C@@H]1CN([C@@H](C)CO)C(=O)Cc2cc(NC(=O)C3CC3)ccc2O[C@H]1CN(C)C(=O)Nc1ccc(F)cc1,·,·,-4,·,·,·
COc1ccccc1C#Cc1ccc([C@H]2[C@@H](C#N)N(C(=O)C3CCC3)[C@H]2CO)cc1,·,·,-31,·,·,·
O=C(COC(=O)c1n[nH]c(=O)c2ccccc12)NCc1ccccc1,-4,1,42,9,8,·
O=C(Nc1cc(Cl)cc(Cl)c1)c1coc(=O)c(Br)c1,40*,0,2,-6,3,i
C[C@H](CO)N1C[C@H](C)[C@@H](CN(C)C(=O)Nc2ccc(C(F)(F)F)cc2)Oc2ccc(NC(=O)C3CC3)cc2CC1=O,·,·,-2,·,·,·
COc1ccc(S(=O)(=O)Nc2ccccc2C(=O)NCc2ccco2)cc1,40*,-1,·,-7,-5,+
O=S1(=O)N=C(Oc2cccc3ccccc23)c2ccccc21,42*,-1,13,0,-8,i
Cc1cc(Cl)ccc1OCCCC(=O)NN,-3,0,-4,-1,1,·
CCC(=O)N1CC[C@@H]2[C@H]1c1cc(C#Cc3ccccc3)ccc1N[C@@H]2CO,·,·,5,·,·,·
COc1ccccc1S(=O)(=O)N1CC[C@@H]2[C@H](CO)Nc3ccc(-c4ccc(F)cc4)cc3[C@@H]21,·,·,-3,·,·,·
Cc1cccc(-n2c(O)c(C=NCc3ccccn3)c3ccccc3c2=O)c1,-4,-1,23,0,-8,·
CSc1ccccc1NC(=S)N/N=C/c1cccn1Cc1ccc(F)cc1,47*,1,-5,-17,-5,i
COc1ccc(-c2cc(=O)c3cc(C)ccc3[nH]2)cc1,6,-9,12,1,-4,·
CCOC(=O)C1=C(C)NC(C)=C(C(=O)OCC)C1C(=O)OCC(=O)NCCc1ccc(S(N)(=O)=O)cc1,42*,1,6,-13,14,i
Cn1c(COc2ccccc2O)[n+](C)c2ccccc21,-5,1,8,5,-3,·
COC(=O)C1=C(C)N(Cc2ccco2)C(=O)/C1=C\c1ccc(N(C)C)cc1,-18,0,57*,-6,71*,·
Cc1ccc(-n2nnnc2-c2cccs2)cc1[N+](=O)[O-],51*,0,-4,-6,-14,i
N#Cc1ccc(-c2ccccc2)nc1SCC(=O)c1cccc(Cl)c1,-228,0,·,3,i,·
CCN(CC)CCCN(Cc1cc2cc3c(cc2[nH]c1=O)OCO3)C(=S)NCCCN(C)C,44*,1,·,?,3,i
